SMILES strings stand for the structures. Activity calls are given as the source filed them. Rule for the calls: active = hit-call score of the fitted dose curve at least 0.9, where 1 is the maximum; inconclusive = response in the unintended direction; inactive = score below 0.9.

Chain of Estrogen receptor beta (Homo sapiens) (Q92731 whole entry, looked up, the tested form may be a part): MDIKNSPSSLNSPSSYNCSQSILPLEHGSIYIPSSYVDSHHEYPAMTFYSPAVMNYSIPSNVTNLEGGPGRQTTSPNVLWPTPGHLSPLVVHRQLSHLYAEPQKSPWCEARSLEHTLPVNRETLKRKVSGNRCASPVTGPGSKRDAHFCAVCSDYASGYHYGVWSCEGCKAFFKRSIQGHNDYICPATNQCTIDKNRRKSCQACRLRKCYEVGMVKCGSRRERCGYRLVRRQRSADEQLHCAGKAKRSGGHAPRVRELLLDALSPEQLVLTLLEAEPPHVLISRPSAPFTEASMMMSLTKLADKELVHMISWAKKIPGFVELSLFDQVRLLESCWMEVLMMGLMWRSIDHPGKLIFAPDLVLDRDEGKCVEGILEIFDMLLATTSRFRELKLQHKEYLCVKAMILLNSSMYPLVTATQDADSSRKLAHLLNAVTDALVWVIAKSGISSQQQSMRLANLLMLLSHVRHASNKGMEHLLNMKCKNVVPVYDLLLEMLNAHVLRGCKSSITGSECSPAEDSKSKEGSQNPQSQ

The assay addresses Estrogen receptor beta (Homo sapiens) (UniProt Q92731). Put plainly: OT_ER_ERbERb_1440: Odyssey Thera (OT) 24-hour HEK293T Protein-Complementation Assay for Estrogen Receptor-beta/-beta Homodimer (AID 2283380).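 Note: scored as signal increase over DMSO baseline for both agonists and antagonists.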 The method, then: OT_ER_ERbERb_1440 is a cell-based assay that uses HEK293T, a human kidney cell line, with measurements taken at 24 hours after chemical dosing in a 384-well plate.OT_ER_ERbERb_1440 is one of one assay component(s) measured or calculated from the OT_ER_ERbERb_1440 assay. It is designed to make measurements of protein fragment complementation, a form of binding reporter, as detected with fluorescence intensity signals by Protein-fragment Complementation technology.Data from the assay component OT_ER_ERbERb_1440 was analyzed into 1 assay endpoint. This assay endpoint, OT_ER_ERbERb_1440, was analyzed in the positive analysis fitting direction relative to DMSO as the negative control and baseline of activity. Using a type of binding reporter, measures of receptor for gain-of-signal activity can be used to understand the binding at the pathway-level as they relate to the gene ESR2. Furthermore, this assay endpoint can be referred to as a primary readout, because the performed assay has only produced 1 assay endpoint. To generalize the intended target to other relatable targets, this assay endpoint is annotated to the nuclear receptor intended target family, where the subfamily is steroidal.
Protein-fragment complementation assay, or PCA, is a method for the identification and quantification of protein-protein interactions. In the PCA, the proteins of interest ("bait" and "prey") are each covalently linked to fragments of a third protein (e.g. DHFR, which acts as a "reporter"). Interaction between the bait and the prey proteins brings the fragments of the reporter protein in close proximity to allow them to form a functional reporter protein whose activity can be measured. The OT ER beta / ER beta assay is a homodimer PCA of the ligand binding domain (LBD; amino acids 310-547) of human ER beta stably expressed in HEK293T cells. […] Cells are fixed in 4 percent formaldehyde and stained with Draq5 (BioStatus) to identify cells prior to signal detection. Fluorescent signal in the basal state of the assay is very low and is primarily punctuate and cytoplasmic. Modulation of this assay is quantified as an increase in mean fluorescence intensity in the nucleus (for agonists) or in the nucleus and cytoplasm (antagonists) relative to vehicle controls, and can be quantified on a high content imaging device or a laser scanning cytometer. The latter instrument is favored for this assay because of the rapid mode of data acquisition, the ability to acquire data from the entire cell population in a well (as opposed to a fraction of the well on the high content devices) and the larger dynamic range typically achieved with this instrument. To assess sensitivity of the ER beta/ER beta LBD assay to ligand, cells were treated with the ER agonist 17- beta-estradiol (E2) in 10-point concentration- response format for 24 hours and monitored response on a laser scanning plate cytometer (Acumen eX3; TTP Lab Tech).
Regarding `CCC1(C)NC(=O)NC1=O` (stereo not given), the molecule was classed as inactive.

For `CCc1ccc(O)cc1`, the call was inactive.

For `Nc1ccc(N)c2c1C(=O)c1ccccc1C2=O`, the result was inactive.

Turning to `C=C(C)[C@@H]1CC=C(C)C(=O)C1`, the molecule was classed as inactive.

For `C[C@H]1O[C@@H](O[C@H]2[C@@H](O)C[C@H](O[C@H]3[C@@H](O)C[C@H](O[C@H]4CC[C@@]5(C)[C@H](CC[C@@H]6[C@@H]5C[C@@H](O)[C@]5(C)[C@@H](C7=CC(=O)OC7)CC[C@]65O)C4)O[C@@H]3C)O[C@@H]2C)C[C@H](O)[C@@H]1O`, the outcome was inactive.

Take `OC[C@H]1O[C@@H]2O[C@H]3[C@H](O)[C@@H](O)[C@@H](O[C@H]4[C@H](O)[C@@H](O)[C@@H](O[C@H]5[C@H](O)[C@@H](O)[C@@H](O[C@H]6[C@H](O)[C@@H](O)[C@@H](O[C@H]7[C@H](O)[C@@H](O)[C@@H](O[C@H]8[C@H](O)[C@@H](O)[C@@H](O[C@H]9[C@H](O)[C@@H](O)[C@@H](O[C@H]1[C@H](O)[C@H]2O)O[C@@H]9CO)O[C@@H]8CO)O[C@@H]7CO)O[C@@H]6CO)O[C@@H]5CO)O[C@@H]4CO)O[C@@H]3CO`: the result was inactive.

Take `OCc1cccc(Oc2ccccc2)c1`: the AC50 is 59.1 µM (active).

For `CCCCCCC(=O)c1ccccc1`, the outcome was inactive.

For `C=C[Si]1(C)O[Si](C)(C=C)O[Si](C)(C=C)O[Si](C)(C=C)O1` (stereo not given), the molecule was classed as inactive.

Regarding `BrCc1cccc(Oc2ccccc2)c1`, the AC50 was 56.3 µM (active).

Regarding `c1ccc(Oc2ccccc2)cc1`, the molecule was called inactive.

`CN(C)c1cccc(O)c1`: the call was inactive.

Take `CCCCCCCCc1ccc(S(=O)(=O)O)cc1`: the outcome was inactive.

On to `CCCCOC(=O)CCCCCCCC(=O)OCCCC`, for which the result was inactive.

For the molecule `Clc1ccc(C(c2ccccc2Cl)C(Cl)Cl)cc1` (stereo not given), the AC50 is 5.53 µM (active).

`C=Cc1ccc(C)cc1`: the molecule was classed as inactive.

Regarding `CC1CC(O)CC(C)(C)C1` (stereo not given), the molecule was called inactive.

Take `CC(C=O)Cc1ccc(C(C)(C)C)cc1` (stereo not given): the call was inactive.

For the molecule `C[Si](C)(C)O[Si](C)(C)C`, the result was inactive.

Consider `CC(C)CCCCCCc1ccc(OCCOCCO)cc1`, for which the AC50 was 25 µM (active).

`Nc1ccccc1[N+](=O)[O-]`: the result was inactive.

As for `O=C1NC2NC(=O)NC2N1` (stereo not given), the AC50 was 7.06 µM (active).

In the case of `C=CC(C)(O)CCC=C(C)C` (stereo not given), the call was inactive.

With `O=C(c1ccccc1)C(O)c1ccccc1` (stereo not given), the molecule was classed as inactive.

On to `Cc1cc(=O)oc2cc(N(C)C)ccc12`, for which the outcome was inactive.

`CC(C)Nc1nc(N)nc(Cl)n1`: the molecule was classed as inactive.

Regarding `CCCCCC(C=O)=Cc1ccccc1`, the outcome was inactive.

As to `CCCCCCCCCCCC(=O)OCC(O)CO` (stereo not given), the molecule was called inactive.

In the case of `COC(=O)c1ccc(C)cc1C1=NC(C)(C(C)C)C(=O)N1` (stereo not given) (tested in a mixture with another compound), the result was inactive.

Consider `CC(=O)O[C@H]1C[C@@H]2CC[C@@]1(C)C2(C)C`, for which the result was inactive.

With `CC(C)CCCCCCCCCCCCCCC(=O)O`, the molecule was called inactive.

As to `CCc1cc(Cc2cc(CC)cc(C(C)(C)C)c2O)c(O)c(C(C)(C)C)c1`, the outcome was inactive.

As for `C=C(C)C(=O)OCCOC1CC2CC1C1C=CCC21` (stereo not given), the result was inactive.

Turning to `CC(CN=Cc1ccccc1O)N=Cc1ccccc1O` (stereo not given), the molecule was classed as inactive.

Take `CCCCCC(C)=O`: the molecule was classed as inactive.

For `Cc1ccc(S(=O)(=O)Oc2ccc(N=Nc3ccc(-c4ccc(N=Nc5c(O)ccc6cc(S(=O)(=O)O)cc(S(=O)(=O)O)c56)c(C)c4)cc3C)cc2)cc1`, the molecule was called inactive.

For `CC(C)c1ccccc1O`, the molecule was classed as inactive.

On to `CC(=O)O[C@@H]1CC2CCC1(C)C2(C)C` (stereo not given in full), for which the molecule was classed as inactive.

Take `CCCCCCC(C)(C)S`: the molecule was called inactive.

Turning to `O=C(CC(=O)c1ccccc1)c1ccccc1`, the AC50 was 85.9 µM (active).

Values taken from PubChem BioAssay (EPA / NIEHS).
